# KDM4E inh: qHTS Assay for Inhibitors of Human Jumonji Domain Containing 2E (JMJD2E); Potency, µM (top dose mostly 57.1 µM), without a hit: top-dose activity change, negative = inhibition, most hits filed as inhibitors; 230,000 compounds, 1.6% hits; JMJD2E catalytic domain, FDH-coupled NADH fluorescence (FDH is formaldehyde dehydrogenase); AID 2147, 2009; Lysine-specific demethylase 4E (Homo sapiens), B2RXH2;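 further: 0% = wells with enzyme and -100% = buffer wells without enzyme; nearly all actives have a fitted effect of over 50% in size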
# Target sequence (B2RXH2 1-337 limits assumed): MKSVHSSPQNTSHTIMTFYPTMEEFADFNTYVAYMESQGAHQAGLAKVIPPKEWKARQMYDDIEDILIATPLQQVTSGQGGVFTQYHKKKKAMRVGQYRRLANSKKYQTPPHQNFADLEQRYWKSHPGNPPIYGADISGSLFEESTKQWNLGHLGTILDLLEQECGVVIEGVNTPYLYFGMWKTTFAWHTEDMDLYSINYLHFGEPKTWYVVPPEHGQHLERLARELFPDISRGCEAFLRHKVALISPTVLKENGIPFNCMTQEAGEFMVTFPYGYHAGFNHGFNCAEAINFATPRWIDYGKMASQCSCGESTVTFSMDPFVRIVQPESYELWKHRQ
# ALDH1A1 block: qHTS Assay for Inhibitors of Aldehyde Dehydrogenase 1 (ALDH1A1); Aldehyde dehydrogenase 1A1 (Homo sapiens), P00352; Purified ALDH1A1, NADH fluorescence, propionaldehyde substrate; Potency, µM (titrated, usually from 75.3 µM), for inactives: at the top dose activity, negative = inhibition, most hits filed as inhibitors; 220,000 compounds, 7.3% hits; AID 1030, 2008;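 further: plate controls were no enzyme wells and a reference inhibitor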
# HttQ103 aggreg: qHTS Multiplex Assay to Identify Dual Action Probes in a Cell Model of Huntington: Aggregate Formation (GFP); 220,000 compounds, 1.1% hits; PC12 HttQ103-GFP aggregates, Acumen cytometry, 40 h; Potency, µM (series often up to 46.1 µM), for inactives: at the highest dose activity change, negative = inhibition, most hits filed as inhibitors; active means well fitted curve in the direction sought with a large enough effect; inconclusive means small, poorly fitted or top-dose-only effect, or another doubt; inactive means no such curve, though single readings can be large; an effect the other way counts as inactive or inconclusive; further: on the % scale 0 is the no-effect control and ±100 the full control effect; nearly all actives have a fitted effect of over 60% in size
#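 Compounds (qHTS titration) were added to PC12 cells expressing an ecdysone-driven HTT exon 1 Q103–GFP fusion after induction with 100 nM tebufenozide. Aggregate formation was measured as GFP objects in cell lysates.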
# HPGD block: qHTS Assay for Inhibitors of HPGD (15-Hydroxyprostaglandin Dehydrogenase) | 15-hydroxyprostaglandin dehydrogenase [NAD(+)] (Homo sapiens), P15428 | purified HPGD, NADH fluorescence kinetic, PGE2 substrate | Potency, µM, for inactives: at the top dose activity change, negative = inhibition, most hits filed as inhibitors | 150,000 compounds, 4.3% hits | AID 894, 2007; further: on the % scale 0 is the no-effect control and ±100 the full control effect
# Target sequence (P15428 whole entry, looked up): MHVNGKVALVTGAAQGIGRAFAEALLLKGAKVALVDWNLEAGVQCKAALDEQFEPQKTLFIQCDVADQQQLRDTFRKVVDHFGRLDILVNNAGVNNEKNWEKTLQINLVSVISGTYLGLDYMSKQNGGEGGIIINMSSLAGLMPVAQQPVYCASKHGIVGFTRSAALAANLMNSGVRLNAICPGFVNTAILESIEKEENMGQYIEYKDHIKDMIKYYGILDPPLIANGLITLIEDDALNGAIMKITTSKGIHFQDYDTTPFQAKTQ
#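 NADH formation kinetics: reaction with 30 uM PGE2 and 1 mM NAD+ (final), 20 nM enzyme, Tris-HCl pH 8 with Tween 20, after 15 min compound preincubation at room temperature. Fluorescence change, last versus first of five reads.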
# HTT ATP protect: qHTS Multiplex Assay to Identify Dual Action Probes in a Cell Model of Huntington: Cytoprotection (ATP); PC12 HTT-Q103 induced, cytoprotection, ATP luminescence, 40 h; Potency, µM (series often up to 56.4 µM), for the others: cytoprotection (ATP increase), most hits filed as activators; AID 1471, 2008; 230,000 compounds, 0.14% hits; active means well fitted curve in the direction sought with a large enough effect; inconclusive means small, poorly fitted or top-dose-only effect, or another doubt; inactive means no such curve, though single readings can be large; an effect the other way counts as inactive or inconclusive; further: % of control where 0% means no effect; nearly all actives have a fitted effect of over 45% in size
#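 Readout: ATPlite luminescence (ATP level). Model: stable PC12, inducible Htt exon1 Q103-GFP. Inducer: tebufenozide, 100 nM final. Compounds: dose series. No G418 in medium.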
# Lamin A splicing: qHTS Assay for Modulators of Lamin A Splicing; HeLa LMNA splicing GFP/RFP minigene ratio, 48 h; Potency, µM (highest dose often 46.1 µM), for the others: at the highest dose ratio change, negative = inhibition, hits mostly inhibitors; 200,000 compounds, 0.01% hits; active means well fitted inhibition curve with a large enough effect in the signal ratio, with a control signal flat, not every such curve was filed as active; inconclusive means small, poorly fitted or top-dose-only effect, or effect the other way, or a change in a side signal; the % refers to the signal ratio; further: on the % scale 0 is the no-effect control and ±100 the full control effect
#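 S3 HeLa stable clones carrying a lamin A-EGFP splicing minigene plus DsRed2 were seeded at 600 cells/well in Opti-MEM with 2% FBS, pin-dosed and incubated 48 h at 37°C. Acumen cytometry (488 nm) gave the GFP/RFP total-intensity ratio.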
# * marks the source's active call; other numbers are inactive results; ? = inconclusive; . = no result given; [ ] = another dose, or the depositor's remark. This is a sample that favours compounds with a hit; in the whole collection about 9.2% have one here. Unless noted, the call rests on the fitted dose curve; in most records, active means well fitted inhibition curve with a large enough effect (not every such curve was filed as active); inconclusive means small, poorly fitted or top-dose-only effect, or another doubt; inactive means no such curve, though single readings can be large or run the other way. Potency means the concentration at half of the fitted maximal effect.
SMILES,KDM4E inh,ALDH1A1 block,HttQ103 aggreg,HPGD block,HTT ATP protect,Lamin A splicing
Cc1cccc(CNC(=O)c2oc3c(c2C)-c2nn(Cc4ccccc4Cl)cc2CC3)c1,.,.,.,.,.,29%[46 µM]
C[C@@H]1CC[C@H]2C(=O)N3[C@@H](CC[C@@H](C)[C@@H]3c3ccc(Br)cc3)C(=O)N2[C@@H]1c1ccc(Br)cc1,.,-9%[13.5 µM],.,.,19%[10 µM],.
C=CCNC(=O)c1ccc(N(C)S(=O)(=O)c2ccc(OC)cc2)cc1,-3%,?,-7%,2.8µM*,-22%,-1%
C=CCn1c(SCC(=O)OCC)nc(C(F)(F)F)cc1=O,-6%,0%,7%[9.22 µM],.,-27%,?
COC(=O)CN1C(=O)C2(C(C#N)=C(N)Oc3cc(C)oc(=O)c32)c2ccccc21 (stereo not drawn),2%,6.3µM*,8%,-16%,-136%,3%
CCOC(=O)C1=C(c2ccccc2)NC(=S)NC1C (stereo not drawn),-2%,2µM*,5%,-8%,?,7%
O=C(Nc1ccc(F)cc1)C(=O)C1C(=O)Nc2ccccc21 (stereo not drawn),-6%,0%,1%[9.22 µM],.,4%[10 µM],.
Cc1noc2ncnc(N3CCCCC3)c12,-3%,32µM*,9%[9.22 µM],.,-5%,.
Cc1oc2c(O)c(O)ccc2c(=O)c1-c1cnn(-c2ccccc2)c1,6%,28µM*,15%,18µM*,25%,15%
CCCc1nc(SCC(=O)N2CCC(C)CC2)c2c(=O)n(C)c(=O)n(C)c2n1,13%,.,-14%[9.22 µM],.,11%[10 µM],.
O=C(CN(Cc1ccccc1)S(=O)(=O)c1ccccc1)N/N=C/c1ccccc1C(=O)O,-1%,?,-6%[9.22 µM],.,15%[10 µM],5%[46 µM]
CCN(CC)/C(Sc1ccccc1)=C(/C(Cl)=C(Cl)Cl)[N+](=O)[O-],0%,-8%,2%,.,?,.
Cc1nc2sccc2c(=O)n1-c1cccc(Cl)c1,1%,10%,2%,-9%,-7%,7%
O=C(Nc1cnn(Cc2ccc(F)cc2)c1)c1cc(-c2ccc(Br)cc2)on1,.,.,.,.,-10%,.
Cc1ccc(/C(C#N)=C\c2ccc(N3CCOCC3)o2)cc1,16µM*,10µM*,-5%[9.22 µM],?,17%[10 µM],?
COc1ccc(/C=N/NC(=O)c2ccccc2O)cc1Cn1cc([N+](=O)[O-])cn1,?,.,-2%[9.22 µM],.,-2%[10 µM],.
CCSc1nc2cc(OC)c(OC)cc2c(=O)n1CC,0%,8.9µM*,-25%,-13%,-10%,0%
S=P(N1CC1)(N1CC1)N1CC1,-4%,-4%,3%,10µM*,-66%,?
Cc1ccc(Cn2c(O)c(N=NC(=S)Nc3ccccc3F)c3cc(S(=O)(=O)N4CCOCC4)ccc32)cc1,-1%,?,-29%,.,-6%,13%[46 µM]
Cc1ccc2c(c1)C(=O)C(=O)N2CC(=O)Nc1ccc(N2CCOCC2)cc1,6%,8.9µM*,14%[9.22 µM],.,15%[10 µM],.
CCOC(=O)c1sc(NC(=O)c2cc(-c3ccc(C)cc3)nc3ccccc23)c(C#N)c1C,-9%,?,10µM*,22µM*,-70%,6%
O=C(c1ccccc1)c1cc(F)c(N2CCOCC2)cc1Cl,?,1%,-26%,20µM*,-16%,16%
Cc1ccc2nc(C)c(C(=O)NN=C3CCN(C)CC3)n2c1,3%,7.9µM*,?,.,-116%,14%[46 µM]
CCOc1cc(C(=O)N2CCN(C/C=C/c3ccccc3)CC2)cc(OCC)c1OCC,7%,1%,-7%,-3%,-24%,-1%
CN1/C(=C\C=N\O)C(C)(C)c2ccccc21,-6%,-5%,13%,.,-20%,19%[46 µM]
SMILES,KDM4E inh,ALDH1A1 block,HttQ103 aggreg,HPGD block,HTT ATP protect,Lamin A splicing
O=C(CCl)Nc1cc(-c2ccccc2)nn1-c1ccccc1,-12%,1.3µM*,8%,-10%,-30%,?
CCN1C(=O)C=CC1=O,5%,?,.,-11%,8%[1.9 µM],?
O=C(Oc1cc(-c2ccccc2)no1)c1cccc(C(F)(F)F)c1,2%,7.9µM*,2%,-17%,-8%,0%
O=C1C=C(N(CCO)Cc2ccccc2)c2ccccc2C1=O,7%,?,8.9µM*,.,-161%,-7%[9.22 µM]
COc1ccccc1NS(=O)(=O)c1cc(NC(=O)C(C)C)ccc1N1CCCCC1,-22%,9.5µM*,-7%,.,-9%,.
O=C(Cc1cccs1)NCc1ccccc1,1%,4%,-5%[9.22 µM],20µM*,-17%[10 µM],-1%
Cc1ccsc1C=C1C(=O)c2ccccc2C1=O,-21%,?,-2%,-12%,-8%,27%
O=C(COc1ccc2ccccc2c1)NC1CC(=O)N(c2cccc(F)c2)C1 (stereo not drawn),.,.,.,.,.,23%[46 µM]
CC(=O)[C@@]1(O)Cc2c(O)c3c(c(O)c2[C@H](O[C@H]2C[C@H](N)[C@H](O)[C@H](C)O2)C1)C(=O)c1ccccc1C3=O,.,.,.,.,-76%[1.9 µM],.
NC(=O)C1CCN(C2=C(Cl)C(=O)c3ccccc3C2=O)CC1,7%,?,5%,14µM*,5%,?
Cn1cccc1C(=O)N1CCC2(CC1)CN(c1ccccn1)C2,.,?,.,?,-58%,.
O=c1cc(-c2ccccc2)oc2cc(O[C@H]3O[C@H](CO)[C@@H](O)[C@H](O)[C@@H]3O)c(O)c(O)c12,.,.,.,.,-7%,.
Cc1ccc([N+](=O)[O-])cc1-c1[nH]c(-c2ccc(O)c(O)c2)nc1-c1ccccc1,?,22µM*,16%,1%,-19%,?
CC1=C(C(=O)N2CCOCC2)C(c2ccc(C)cc2)NC(=S)N1 (stereo not drawn),-2%,18µM*,6%,.,18%[10 µM],-10%
Cn1c(=O)[nH]c(=O)c2c1nc(SCC(O)CO)n2Cc1ccccc1Cl (stereo not drawn),0%,14µM*,21%,-22%,-17%[0.074 µM],-3%
Cc1ccc(C(=O)O)cc1-c1ccc(C=C2C(=O)c3ccccc3C2=O)o1,?,5µM*,6%,.,5%[10 µM],.
O=C(Nc1ccccc1)c1ccc(N2CCN(c3ccccn3)CC2)c(S(=O)(=O)N2CCOCC2)c1,?,28µM*,-2%,?,-4%,-1%
